PubChem BioAssay AID1645859 (Buhrlage Lab, Dana-Farber Cancer Institute and Novartis …, 2021)
About 95 (0.2%) of roughly 47,000 compounds were called active. The sample holds actives, similar compounds and a random draw of the others, so the mix is not that of the screen. Cut-off read from the data, not from the text of the source: active = inhibition above about 30%; inactive = the rest.

biological target: Ubiquitin carboxyl-terminal hydrolase isozyme L1 (Homo sapiens) (UniProt P09936); test: inhibitors of human UCHL1 deubiquitinase (AID 1645859); conditions: purified UCHL1, Ub-rhodamine cleavage fluorescence; at 20 µM; stronger effect = higher value
Sequence (P09936 whole entry, looked up): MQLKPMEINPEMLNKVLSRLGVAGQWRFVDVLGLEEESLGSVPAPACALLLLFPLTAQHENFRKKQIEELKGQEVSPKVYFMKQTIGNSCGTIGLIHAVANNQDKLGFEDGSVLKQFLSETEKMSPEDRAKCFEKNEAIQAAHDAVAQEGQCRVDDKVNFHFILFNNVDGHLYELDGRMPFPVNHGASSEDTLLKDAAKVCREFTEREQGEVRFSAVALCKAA

inhibition, inactive:
CC(C)c1ccc(C2CC(=O)c3cn[nH]c3C2)cc1 (stereo unspecified) 0.362%, O=C(Nc1ccc2c(c1)CCC2)N1CCc2c(nc(-c3ccccc3)[nH]c2=O)C1 -2.41%, Cc1ccc(NC(=O)CCc2nc(CSc3nnc(-c4ccco4)o3)no2)cc1C 1.67%, O=C(CCc1ccncc1)N(Cc1ccc2c(c1)OCO2)C1CCCCC1 -0.303%, Cc1c(NC(=O)c2ccc(C(C)(C)C)cc2)c(-n2cnnc2)nn1C -0.768%, CSc1ncnc2c1sc1nc(-c3ccccc3)c3c(c12)CC(C)(C)OC3 2.83%, Oc1cccc2nc3c(O)cccc3nc12 28.5%, Cc1cc(NC(=O)c2ccc(C(=O)N(C3CCCCC3)C3CCCCC3)cc2)cc(C)c1O 4.77%, Cc1ccc(NC(=O)N2CCSc3ccccc32)cc1 -0.231%, COC(=O)C(C(C)C)N1CCc2c(C)nc3cc(C#N)nn3c21 (stereo unspecified) -5.64%, CNc1cncc(C2CCCN2S(=O)(=O)N2CCCC2)n1 (stereo unspecified) 1.24%, CN(C(=O)CC(NC(=O)c1ccccc1)(c1ccccc1)c1ccccc1)c1ccccc1 1.79%, O=C(O)C1CCCN1Cc1c(-c2cccs2)nc2ccccn12 (stereo unspecified) -7.21%, Cc1ccc(CN2CN(C3CCN(C(=O)c4ccoc4)CC3)CC2=O)c(C)c1 -0.0513%, CCn1c(=O)c2ccccc2n(Cc2nc(-c3ccc(C)cc3)no2)c1=O -1.69%, CC1CCN(C(=O)Cn2c(=O)n(Cc3ccccc3)c(=O)c3cc(Cl)ccc32)CC1 3.62%, COc1ccc(CN=C2NS(=O)(=O)C(c3ccc(F)cc3)=C2C)cc1OC -4.12%, COCCn1ccc2nc(C)c(C(=O)N3CCN(c4cc(C)ccc4C)CC3)cc2c1=O 1.94%, COCCNC(=O)c1cc(-c2ccn(C3CCCC3)n2)n2ccccc12 -0.227%, O=c1ccc(S(=O)(=O)N2CCCCCC2)cn1Cc1ccccc1 -3.73%, Cc1nc(-c2cn(C(C)C)c3ncccc23)sc1C(=O)N1CCCC1 1.73%, Cc1ccc(CNC(=O)c2cc(=O)nc3sc(N4CCCC(C)C4)nn23)cc1 (stereo unspecified) 0.655%, CCCN1CCC(Nc2ncnc3scc(-c4ccccc4)c23)CC1 -1.59%, FC(F)(F)c1ccc(-c2nnc(SCCOc3ccccc3)o2)cc1 11.1%, CCc1cnc(N2CC[C@@H]3CN(CC)S(=O)(=O)[C@@H]3CC2)nc1 1.62%, CCOC(=O)C1=C(COc2ccccc2C#N)NC(=O)NC1C (stereo unspecified) -3.02%, COc1cc(C2CC(=O)Nc3cc4c(cc32)OCO4)ccc1O (stereo unspecified) -1.12%, Cc1ccc(C(=O)N2CCc3cc(-c4csc(NC(=O)CNc5ccccc5)n4)ccc32)cc1 -0.728%, O=C(Nc1cccc(-c2cccc(F)c2)c1)C1CCN(Cc2cccc3c2OCO3)CC1 6.73%, O=C(Nc1nc2nc(-c3ccccc3)cc(=O)n2[nH]1)C1CCCCC1 4.88%, c1ccc2c(c1)NCCC(c1ccc3c(c1)OCO3)N2 (stereo unspecified) -0.387%
